Experimental data: PubChem BioAssay (NCI)
The panel holds about 83,000 compounds, 20% with a hit somewhere; the sample as a whole holds those more often.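 Activity criterion: percent growth below 10, measured after cells in 96-well plates were exposed to a single compound concentration for 48 hours.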 Activity calls are given as the source filed them.

What follows are compounds tested on OVCAR-4 ovarian (assay: NCI-60 one-dose screen, 48 h (100 = growth as untreated, 0 = no growth, -100 = all killed)). Details: 10 µM unless noted.

Row | SMILES | growth
1 | Cn1cc(C(=O)c2nc(-c3c[nH]c4ccc(F)cc34)no2)c2cc(F)ccc21 | 97.5% (inactive)
2 | O=[N+]([O-])c1ccccc1/C=N\NC(=S)N/N=C/c1ccccc1[N+](=O)[O-] | 98.9% (inactive)
3 | Cn1cc(C(=O)c2nc(-c3c[nH]c4ccc(Br)cc34)no2)c2cc(F)ccc21 | 93.1% (inactive)
4 | COc1cccc(-c2nc(SCC(=O)Nc3ccc(C(=O)/C=C/c4ccc(OC)c(OC)c4)cc3)[nH]c(=O)c2C#N)c1 | 80.8% (inactive)
5 | Cc1cc(N2CCN(C)CC2)nc(NC2CCCC(Nc3ccnc4cc(Cl)ccc34)C2)n1 (stereo not drawn) | 20.3% (inactive)
6 | COCCNc1ccc2c3c(cccc13)C(=O)N(CCN(C)C)C2=O | 31.6% (inactive)
7 | FC(F)(F)c1[nH]ncc1-c1nc2ccc3n[nH]c(C#Cc4cccnc4)c3c2c2c1CCCC2 | 80.5% (inactive)
8 | Cc1ccc(/C=C2\SC(=S)N(CC(=O)NCCCN3CCOCC3)C2=O)cc1 | 91.3% (inactive)
9 | Cc1ncc(C(=O)Nc2ccc(CN3CCN(C)CC3)c(C(F)(F)F)c2)cc1C#Cc1cnc2cccnn12 | -17% (active)
10 | CC(C)(C)CC(C)(C)c1ccc(OCCOCC[N+](C)(C)Cc2ccccc2)cc1 | -16% (active)
11 | O=C1Nc2c(ccc(Cl)c2Cl)/C1=C\c1cc(C(F)(F)F)cc(C(F)(F)F)c1 | 9.67% (active)
12 | Cc1cc2c3ccccc3ccc2[n+]2ccccc12 | 31.6% (inactive)
13 | COc1ccc(C2C(C#N)=C(N)Oc3n[nH]c(-c4cccs4)c32)cc1I (stereo not drawn) | 108% (inactive)
14 | COc1ccc(-n2nc(C)c3c(Nc4ccc(NC(=O)Nc5cc(C(F)(F)F)ccc5F)cc4)ncnc32)cc1 | 57.8% (inactive)
15 | CC1=CC(C)(C)Nc2ccc(Cc3ccc4c(c3)C(C)=CC(C)(C)N4)cc21 | 72.2% (inactive)
16 | Clc1ccc2c(NCCNc3nc(N4CCCCC4)nc4ccccc34)ccnc2c1 | 34.2% (inactive)
17 | Cc1ccc(C(SCC(N)C(=O)O)(c2ccccc2)c2ccc(C)cc2)cc1 (stereo not drawn) | 61.5% (inactive)

Row | SMILES | growth
18 | CCN1CCN(c2nc(NCCNc3ccnc4cc(Cl)ccc34)c3ccccc3n2)CC1 | 33.7% (inactive)
19 | CCN(CC)S(=O)(=O)c1ccc(OC)c(NC(=O)c2[nH]c(C)c3c2CCCCC3=O)c1 | 49.5% (inactive)
20 | OC(COc1cccc2ccccc12)CN1CCN(c2ccccc2Cl)CC1 (stereo not drawn) | 92.7% (inactive)
21 | Clc1ccc2nc3nc4ccc[nH]c4cc3c2c1 | 49.2% (inactive)
22 | CN(C)C(=S)N=Nc1c(O)[nH]c2ccccc12 | 14.9% (inactive)
23 | COc1ccc(C(=S)N2CCN(c3cccc(Cl)c3)CC2)cc1 | 99.1% (inactive)
24 | C#CCOc1ccc2ncnc(Nc3cccc(CNC(=O)CCl)c3)c2c1 | 27.2% [8.25 µM] (inactive)
25 | O=c1c2c3c(sc2nc(N/N=C/c2cn(-c4ccccc4)nc2-c2ccc(Cl)cc2)n1Cc1ccccc1)CCCC3 | 109% (inactive)
26 | O=C(CN1C(=O)/C(=C/c2ccc(Cl)cc2)SC1=S)NCCCN1CCOCC1 | 93.5% (inactive)
27 | CN(C)c1ccc(NC(=O)c2ccc(/C=C/C(=O)c3ncc[nH]3)cc2)cc1 | 75.7% (inactive)
28 | CN1CCN=C1c1ccc(NC(=O)c2ccc(C(=O)Nc3ccc(C4=NCCN4C)cc3)cc2)cc1 | 98.3% (inactive)
29 | O=c1cc(CSc2nnc(SCc3cc(=O)oc4c3ccc3ccccc34)o2)c2ccc3ccccc3c2o1 | 111% (inactive)
30 | CCN(CC)c1ccc(/C=N\NC(=O)/C=C/C=C/c2ccc3c(c2)OCO3)c(O)c1 | 15.3% (inactive)
31 | O=C(Cc1ccc(/C=C/C(=O)c2ncc[nH]2)cc1)Nc1ccc(F)cc1 | 36.6% (inactive)
32 | CC(C)(C)N1CCC1CN (stereo not drawn) | 103% (inactive)
33 | Cc1cc(N2CCCCCC2)nc(NC2CCCC(Nc3ccnc4cc(Cl)ccc34)C2)n1 (stereo not drawn) | -63.9% (active)
